Assay results published in the antibiotic and cytotoxicity screens of Wong et al. (2023).
Among all 39,000 compounds or so, about 3,300 (8.5%) were called active. This excerpt belongs to a sample that is enriched for actives.

test system: HepG2; assay: cytotoxicity call (relative viability < 0.9); conditions: 10 µM

SMILES | cytotoxicity call
C[C@@H]1CN([C@H](C)CO)C(=O)c2cc(C#CCc3ccccc3)cnc2O[C@H]1CN(C)C(=O)Cc1cccnc1 | inactive
O=C(Nc1ccc(-c2nc3ccc(NC(=O)c4ccccc4[N+](=O)[O-])cc3[nH]2)cc1)c1ccccc1[N+](=O)[O-] | active
C[C@H](CO)N1C[C@H](C)[C@H](CN(C)C(=O)CN(C)C)Oc2cc(-c3ccc(C#N)cc3)ccc2S1(=O)=O | inactive
C[C@@H]1CCCCO[C@@H](CN(C)C(=O)Nc2cccc3ccccc23)[C@@H](C)CN([C@H](C)CO)C(=O)c2cc(NC(=O)c3ccccc3)ccc2O1 | inactive
C[C@H]1CCCCO[C@H](CN(C)S(=O)(=O)c2cccs2)[C@@H](C)CN([C@@H](C)CO)C(=O)c2cc(NS(=O)(=O)c3cn(C)cn3)ccc2O1 | inactive
NC[C@H](O)c1ccc(O)c(O)c1 | active
CC(=O)Nc1nonc1N1CCCC1=O | inactive
C[C@@H]1CN([C@@H](C)CO)C(=O)c2cc(NS(=O)(=O)c3ccccc3)ccc2O[C@H]1CN(C)S(C)(=O)=O | inactive
C[C@@H]1CN([C@H](C)CO)C(=O)Cc2cc(NC(=O)Nc3ccc(F)cc3)ccc2O[C@H]1CN(C)Cc1ccc(Cl)c(Cl)c1 | inactive
C[C@@H]1CN([C@H](C)CO)C(=O)Cc2cc(NC(=O)CCN3CCOCC3)ccc2O[C@@H]1CN(C)Cc1ccc(C(=O)O)cc1 | inactive
C[C@H](CO)N1C[C@H](C)[C@H](CN(C)S(=O)(=O)c2ccccc2F)Oc2ncc(C#Cc3cccnc3)cc2C1=O | inactive
COc1ccc(-c2cnc3c(c2)C(=O)N([C@H](C)CO)C[C@H](C)[C@H](CN(C)S(=O)(=O)c2ccc(C#N)cc2)O3)cc1 | inactive
Cc1ccc(S(=O)(=O)Nc2cccc3c2O[C@H](CN(C)C(=O)Nc2cccc4ccccc24)[C@H](C)CN([C@H](C)CO)C3=O)cc1 | inactive
COc1ccc(S(=O)(=O)Nc2ccc3c(c2)C(=O)N([C@@H](C)CO)C[C@@H](C)[C@H](CN(C)S(=O)(=O)c2ccc(Cl)cc2)OCCCC[C@@H](C)O3)cc1 | inactive
C[C@H](CO)N1C[C@H](C)[C@H](CN(C)Cc2ccc(C(=O)Nc3ccccc3N)cc2)Oc2ccc(NC(=O)Nc3cccc4ccccc34)cc2C1=O | active
COc1ccc(NC(=O)Nc2ccc3c(c2)C(=O)N([C@@H](C)CO)C[C@H](C)[C@H](CN(C)Cc2ccc(C(F)(F)F)cc2)OCCCC[C@H](C)O3)cc1 | active
C[C@H](CO)N1C[C@H](C)[C@@H](CN(C)S(=O)(=O)c2ccc(Cl)cc2)OCc2cnnn2CCCC1=O | inactive
CO[C@@H]1CN(C)C(=O)c2cc(NC(=O)NC3CCCCC3)ccc2OC[C@H](C)N(CCc2ccccc2)C[C@@H]1C | inactive
C[C@H]1CN([C@@H](C)CO)C(=O)c2cc(NC(=O)Nc3ccc(C(F)(F)F)cc3)ccc2O[C@H]1CN(C)Cc1ccc2c(c1)OCO2 | active
O=C(O)C[C@H]1CC[C@@H]2[C@H](COC[C@@H](O)CN2S(=O)(=O)c2ccc(F)cc2)O1 | inactive

SMILES | cytotoxicity call
Cc1ccc(S(=O)(=O)Nc2ccc3c(c2)CC(=O)N([C@@H](C)CO)C[C@H](C)[C@@H](CN(C)S(C)(=O)=O)O3)cc1 | inactive
C[C@@H]1CN([C@@H](C)CO)C(=O)c2cc(NC(=O)CCCN(C)C)ccc2O[C@H]1CN(C)C(=O)Nc1ccc(F)cc1 | inactive
C[C@@H]1CN([C@@H](C)CO)C(=O)c2c(c3ccccc3n2C)-c2ccccc2CO[C@H]1CN(C)Cc1ccccc1C(F)(F)F | inactive
C[C@H]1CN([C@@H](C)CO)C(=O)c2cc(NC(=O)CCCCCC(=O)Nc3ccccc3N)ccc2O[C@H]1CN(C)Cc1ccc(Oc2ccccc2)cc1 | inactive
C[C@@H]1CN([C@@H](C)CO)C(=O)Cc2cc(NC(=O)Nc3ccc(F)cc3)ccc2O[C@H]1CN(C)Cc1ccc(Cl)c(Cl)c1 | active
C[C@H](CO)N1C[C@H](C)[C@H](CN(C)Cc2ccc(-c3ccccc3)cc2)Oc2ccc(NS(=O)(=O)c3ccc(Cl)cc3)cc2CC1=O | inactive
COc1cccc(C#Cc2ccc([C@H]3[C@H](CO)N4C(=O)CN(S(=O)(=O)c5ccccc5C)C[C@@H]34)cc2)c1 | inactive
C[C@@H]1CN([C@@H](C)CO)C(=O)c2cccc(NC(=O)c3nc4ccccc4s3)c2O[C@@H]1CN(C)S(=O)(=O)c1cn(C)cn1 | inactive
C[C@@H]1CN([C@@H](C)CO)C(=O)c2cc(NS(=O)(=O)c3cn(C)cn3)ccc2O[C@@H]1CN(C)S(=O)(=O)c1ccc(Cl)cc1 | inactive
COc1ccc(S(=O)(=O)Nc2ccc3c(c2)C(=O)N([C@H](C)CO)C[C@@H](C)[C@H](CN(C)C(=O)NC2CCCCC2)OCCCC[C@H](C)O3)cc1 | inactive
CC(=O)N1[C@@H]2c3cccc(=O)n3C[C@H]1[C@H](CO)[C@H]2C(=O)N1CCc2ccccc2C1 | inactive
Cc1ccc(C(C)C)c(O)c1 | inactive
Nc1cccc(-n2cc(CCC(=O)NO)nn2)c1 | inactive
C[C@@H]1CN([C@@H](C)CO)C(=O)c2cc(NC(=O)CCC(F)(F)F)ccc2O[C@@H]1CN(C)Cc1ccc(Oc2ccccc2)cc1 | active
Cc1noc(C)c1S(=O)(=O)Nc1ccc2c(c1)C(=O)N([C@H](C)CO)C[C@H](C)[C@H](CN(C)C(=O)Nc1ccc(F)cc1)OCCCC[C@@H](C)O2 | inactive
Cc1noc(C)c1NC(=O)Nc1ccc2c(c1)C(=O)N([C@@H](C)CO)C[C@@H](C)[C@@H](CN(C)C(=O)Nc1cccc3ccccc13)O2 | inactive
CN(C)CCC=C1c2ccccc2Sc2ccc(Cl)cc21.Cl | active
CN(C)C(=O)C[C@H]1CC[C@H]2[C@@H](COC[C@H](O)CN2S(=O)(=O)c2ccccc2)O1 | inactive
C[C@H](CO)N1C[C@H](C)[C@H](CN(C)S(C)(=O)=O)Oc2ccc(NS(=O)(=O)c3ccccc3)cc2C1=O | inactive
O=C(/C=C/c1ccc(O)c(O)c1)O[C@H]1[C@H](O)C[C@](O)(C(=O)O)C[C@H]1OC(=O)/C=C/c1ccc(O)c(O)c1 | inactive

SMILES | cytotoxicity call
C[C@@H]1CCCCO[C@@H](CN(C)C(=O)Nc2cccc3ccccc23)[C@H](C)CN([C@@H](C)CO)C(=O)c2cc(NS(=O)(=O)c3ccc(F)cc3)ccc2O1 | inactive
C[C@H](CO)N1C[C@H](C)[C@H](CN(C)C(=O)c2ccccn2)Oc2cc(C#Cc3ccccc3)ccc2S1(=O)=O | inactive
C[C@@H]1CN([C@@H](C)CO)C(=O)Cc2cc(NS(=O)(=O)c3cccs3)ccc2O[C@H]1CN(C)Cc1ccncc1 | inactive
C[C@@H]1CN([C@H](C)CO)C(=O)c2cc(NC(=O)c3ccccc3)ccc2O[C@@H](C)CCCCO[C@@H]1CN(C)C(=O)Cc1ccccc1 | inactive
C[C@@H]1CCCCO[C@@H](CN(C)Cc2ccc(C(=O)Nc3ccccc3N)cc2)[C@@H](C)CN([C@H](C)CO)C(=O)c2cc(NC(=O)Nc3ccccc3)ccc2O1 | inactive
Cc1noc(C)c1S(=O)(=O)Nc1ccc2c(c1)C(=O)N([C@@H](C)CO)C[C@@H](C)[C@H](CN(C)S(=O)(=O)c1cn(C)cn1)OCCCC[C@@H](C)O2 | inactive
COc1ccc(S(=O)(=O)N(C)C[C@H]2Oc3ccc(NC(=O)Cc4ccccc4)cc3C(=O)N([C@H](C)CO)C[C@@H]2C)cc1 | inactive
C[C@H](CO)N1C[C@H](C)[C@H](CN(C)C(=O)Nc2ccc3c(c2)OCO3)Oc2ccc(NS(C)(=O)=O)cc2CC1=O | inactive
C[C@@H]1CCCCO[C@@H](CN(C)Cc2ccc(Cl)c(Cl)c2)[C@H](C)CN([C@H](C)CO)C(=O)c2cc(NS(=O)(=O)c3ccc(Cl)cc3)ccc2O1 | active
CCS(=O)(=O)N1CC[C@]2(CC1)CN([C@H](CO)c1[nH]c3cc(ccc3c12)OC)S(=O)(=O)c1cn(cn1)C | inactive
NNc1ccc2c(N)[nH]nc2c1 | inactive
C[C@@H]1CN([C@H](C)CO)S(=O)(=O)c2ccc(C#CC(C)(C)O)cc2O[C@@H]1CN(C)Cc1ccc(F)cc1 | inactive
COc1ccc(CN(C)C[C@@H]2Oc3ccc(NC(=O)Nc4ccc(C(F)(F)F)cc4)cc3CC(=O)N([C@H](C)CO)C[C@@H]2C)cc1 | active
Cc1noc(C)c1NC(=O)Nc1cccc2c1O[C@@H](CN(C)C(=O)Nc1ccc(C(F)(F)F)cc1)[C@@H](C)CN([C@H](C)CO)C2=O | inactive
COc1cccc(S(=O)(=O)N[C@H]2C=C[C@H](CC(=O)NC3CCC3)O[C@@H]2CO)c1 | inactive
C=CCNC(=O)[C@H]1[C@@H]2C(=O)O[C@@H](c3ccccc3)[C@@H](c3ccccc3)N2[C@@H](c2ccccc2OCCO)[C@]12C(=O)N(C(=O)OCCOC)c1ccc(C#CC3(O)CCCCCC3)cc12 | active
C[C@@H]1CN([C@H](C)CO)C(=O)c2cc(NS(=O)(=O)c3cn(C)cn3)ccc2O[C@@H](C)CCCCO[C@@H]1CN(C)S(=O)(=O)c1ccc(F)cc1 | inactive
C[C@H]1CN([C@@H](C)CO)C(=O)c2cccc(NC(=O)Nc3ccc(C(F)(F)F)cc3)c2O[C@H]1CN(C)S(=O)(=O)c1ccc(Cl)cc1 | active
Cc1noc(C)c1NC(=O)N(C)C[C@H]1Oc2c(NC(=O)Nc3ccc(C(F)(F)F)cc3)cccc2C(=O)N([C@@H](C)CO)C[C@H]1C | active
COc1ccc(-n2nc(C(=O)NCC(=O)N3CCN(c4ccccc4)CC3)c3ccccc3c2=O)c(OC)c1 | inactive
